According to PubChem BioAssay (EPA / NIEHS):
Records with an inconclusive call do not appear. The source made the active and inactive calls. Rule for the calls: active = hit-call score of the fitted dose curve at least 0.9, where 1 is the maximum; inconclusive = response in the unintended direction; inactive = score below 0.9.

Assay: ATG_M_19_TRANS: Attagene TRANS-FACTORIAL HepG2 Assay for M19 Transcription Factor (Internal Marker) (AID 2282974)
Details: HepG2 Attagene TRANS-FACTORIAL M19 internal marker reporter
Summary of the method: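 HepG2 transiently transfected with GAL4-UAS multiplex reporter constructs, exposed 24 h; reporter RNA quantified by RT-PCR, 6-FAM labeling, HpaI digestion and capillary electrophoresis; internal background marker fitted upward versus DMSO.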

Question: With `Cc1ccc(S(=O)(=O)O)c(C)c1` as the compound, how does the outcome read?
Answer: inactive

Question: With `CCCCOCCO` as the compound, how does the outcome read?
Answer: inactive

Question: For `C=C(C)C(=O)OCCC(F)(F)C(F)(F)C(F)(F)C(F)(F)C(F)(F)C(F)(F)F`, which outcome is on record?
Answer: inactive

Question: For `C[C@@H]1C[C@H]2[C@@H]3CCC4=CC(=O)C=C[C@]4(C)[C@@]3(F)[C@@H](O)C[C@]2(C)[C@@]1(O)C(=O)COP(=O)(O)O`, which outcome is on record?
Answer: inactive

Question: Which outcome does the source give for `COc1cc(CCC(=O)CC(=O)CCc2ccc(O)c(OC)c2)ccc1O` here?
Answer: inactive

Question: Which outcome does the source give for `FC(F)(I)C(F)(F)C(F)(F)C(F)(F)C(F)(F)C(F)(F)I` here?
Answer: inactive

Question: Which outcome does the source give for `CCCCCCCCOC(=O)CCCCCCCCC(=O)OCCCCCCCC` here?
Answer: inactive

Question: Which outcome does the source give for `CCc1ccc(CCOc2ccc(CC3SC(=O)NC3=O)cc2)nc1` (stereo not given) here?
Answer: inactive

Question: With `Nc1cccc2c(N)cccc12` as the compound, how does the outcome read?
Answer: inactive

Question: With `CC(O)C(=O)O` (stereo not given) as the compound, how does the outcome read?
Answer: inactive

Question: For `O=C(O)c1ccccc1C(c1ccc(O)cc1)c1ccc(O)cc1`, which outcome is on record?
Answer: inactive

Question: With `CCC(C)(C)C1CCC(O)CC1` (stereo not given) as the compound, how does the outcome read?
Answer: inactive

Question: Which outcome does the source give for `CCCCCCCCCCCCc1ccccc1S(=O)(=O)O` here?
Answer: inactive

Question: For `CCCCCCCC(=O)O`, which outcome is on record?
Answer: inactive

Question: For `CC[C@H](c1ccc(O)cc1)[C@@H](CC)c1ccc(O)cc1`, which outcome is on record?
Answer: inactive

Question: Which outcome does the source give for `CC(C)(C)c1cc(C(C)(C)C)c(O)c(C(C)(C)C)c1` here?
Answer: inactive

Question: With `CCCOC(=O)c1ccc(O)cc1` as the compound, how does the outcome read?
Answer: inactive

Question: For `CCC(=C(c1ccc(O)cc1)c1ccc(OCCN(C)C)cc1)c1ccccc1`, which outcome is on record?
Answer: inactive

Question: For `CC[C@H](C)[C@@H](C(=O)O)n1sc2ccccc2c1=O`, which outcome is on record?
Answer: inactive

Question: For `O=C(O)Cc1cc(I)c(Oc2cc(I)c(O)c(I)c2)c(I)c1`, which outcome is on record?
Answer: inactive

Question: With `O=C1OC2(c3ccccc31)c1cc(Br)c(O)c(Br)c1Oc1c2cc(Br)c(O)c1Br` as the compound, how does the outcome read?
Answer: inactive

Question: For `c1ccc2cc3c(ccc4ccccc43)cc2c1`, which outcome is on record?
Answer: inactive

Question: For `ClC1=C(Cl)C(Cl)(Cl)C(Cl)=C1Cl`, which outcome is on record?
Answer: inactive

Question: Which outcome does the source give for `CCCCCCC(=O)O` here?
Answer: inactive

Question: With `CCOC(=O)CC(O)(CC(=O)OCC)C(=O)OCC` as the compound, how does the outcome read?
Answer: inactive

Question: For `CC#C[C@]1(O)CC[C@H]2[C@@H]3CCC4=CC(=O)CCC4=C3[C@@H](c3ccc(N(C)C)cc3)C[C@@]21C`, which outcome is on record?
Answer: inactive

Question: For `OCCC(F)(F)C(F)(F)C(F)(F)C(F)(F)C(F)(F)C(F)(F)C(F)(F)C(F)(F)F`, which outcome is on record?
Answer: inactive

Assay: ATG_GAL4_TRANS: Attagene TRANS-FACTORIAL HepG2 Assay for GAL4 (Internal Marker) (AID 2282976)
Details: HepG2 Attagene TRANS GAL4 internal marker reporter
Summary of the method: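 Background-control readout: GAL4-UAS reporter transcript in transiently transfected HepG2 cells after 24 h compound exposure. Measured by RT-PCR, 6-FAM primer extension, HpaI digest and capillary electrophoresis; gain-of-signal fit versus DMSO.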

Question: With `O=c1c(-c2ccc(O)cc2)coc2cc(O)ccc12` as the compound, how does the outcome read?
Answer: inactive

Question: Which outcome does the source give for `Cc1ccc(S(=O)(=O)O)c(C)c1` here?
Answer: inactive

Question: Which outcome does the source give for `C=C(C)C(=O)OCCC(F)(F)C(F)(F)C(F)(F)C(F)(F)C(F)(F)C(F)(F)F` here?
Answer: inactive

Question: Which outcome does the source give for `C[C@@H]1C[C@H]2[C@@H]3CCC4=CC(=O)C=C[C@]4(C)[C@@]3(F)[C@@H](O)C[C@]2(C)[C@@]1(O)C(=O)COP(=O)(O)O` here?
Answer: inactive

Question: With `CCCCCCCCOC(=O)CCCCCCCCC(=O)OCCCCCCCC` as the compound, how does the outcome read?
Answer: inactive

Question: For `CCc1ccc(CCOc2ccc(CC3SC(=O)NC3=O)cc2)nc1` (stereo not given), which outcome is on record?
Answer: inactive

Question: Which outcome does the source give for `CC(O)C(=O)O` (stereo not given) here?
Answer: inactive

Question: For `O=C(O)c1ccccc1C(c1ccc(O)cc1)c1ccc(O)cc1`, which outcome is on record?
Answer: inactive

Question: For `CN1CCN(c2ccccc2/C=C2\SCCN(c3ccc(Cl)c(Cl)c3)C2=O)CC1`, which outcome is on record?
Answer: inactive

Question: With `CCC(C)(C)C1CCC(O)CC1` (stereo not given) as the compound, how does the outcome read?
Answer: inactive

Question: With `CCCCCCCC(=O)O` as the compound, how does the outcome read?
Answer: inactive

Question: Which outcome does the source give for `CC[C@H](c1ccc(O)cc1)[C@@H](CC)c1ccc(O)cc1` here?
Answer: inactive

Question: With `CCCCC[C@H](O)CC(=O)CCc1ccc(O)c(OC)c1` as the compound, how does the outcome read?
Answer: inactive

Question: For `CC(C)(C)c1cc(C(C)(C)C)c(O)c(C(C)(C)C)c1`, which outcome is on record?
Answer: inactive

Question: For `CCCOC(=O)c1ccc(O)cc1`, which outcome is on record?
Answer: inactive

Question: With `CCC(=C(c1ccc(O)cc1)c1ccc(OCCN(C)C)cc1)c1ccccc1` as the compound, how does the outcome read?
Answer: inactive

Question: With `O=C(O)Cc1cc(I)c(Oc2cc(I)c(O)c(I)c2)c(I)c1` as the compound, how does the outcome read?
Answer: inactive

Question: Which outcome does the source give for `O=C1OC2(c3ccccc31)c1cc(Br)c(O)c(Br)c1Oc1c2cc(Br)c(O)c1Br` here?
Answer: inactive

Question: With `c1ccc2cc3c(ccc4ccccc43)cc2c1` as the compound, how does the outcome read?
Answer: inactive

Question: Which outcome does the source give for `NCC(F)(F)C(F)(F)C(F)(F)C(F)(F)C(F)(F)C(F)(F)C(F)(F)F` here?
Answer: inactive

Question: For `CCCCCCC(=O)O`, which outcome is on record?
Answer: inactive

Question: For `CCOC(=O)CC(O)(CC(=O)OCC)C(=O)OCC`, which outcome is on record?
Answer: inactive

Question: For `OCCC(F)(F)C(F)(F)C(F)(F)C(F)(F)C(F)(F)C(F)(F)F`, which outcome is on record?
Answer: inactive
